This is part of a sample that, as a whole, favours compounds with a hit. Of some 83,000 tested, about 20% had one in any assay.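 Results are percent growth after 48 hours of single-concentration exposure. 100 means growth as in untreated cells, lower positive values show inhibition; negative values down to -100 show cell death.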 Calls of active or inactive are those of the source. Rule for the calls: active = growth percent below 10; inactive = the rest.

This assay deals with UACC-62 melanoma. Kind of assay: NCI-60 one-dose screen, 48 h (100 = growth as untreated, 0 = no growth, -100 = all killed). The note with it: 10 µM.
In the case of `CCOC(=O)[C@@H]1[C@H](c2ccccc2)[C@H]([N+](=O)[O-])[C@H](c2cn(-c3ccccc3)nc2C)N1Cc1ccccc1`, the growth is 60.9% (inactive).
Take `O=S(=O)(NC1c2ccccc2Oc2ccccc21)c1cc(Cl)ccc1Cl`: the growth is 93.2% (inactive).
In the case of `O=C(O)CCCCSCCCCC(=O)O`, the growth was 109% (inactive).
The result for `COc1ccc(OC)c([N+](=O)[O-])c1C=O` reads 100% (inactive).
For `c1ccc(CC(NCCNC(Cc2ccccc2)c2ccccc2)c2ccccc2)cc1` (stereo not drawn), the growth was 16% (inactive).
Under `COc1ccc(-c2nsc3c2NC(=O)CC3c2cccc(Cl)c2)cc1` (stereo not drawn) stands 41.6% (inactive); under `Oc1ccc(/C=N\Nc2ccccn2)c(O)c1`, 7.44% (active).
For the compound `O=c1ccc2nc(-c3ccccc3)nn(-c3ccccc3)c-2c1`, the growth is 30.1% (inactive).
Consider `COc1ccc2nc(C)cc(Nc3ccc(Cl)cc3)c2c1`, for which the growth was 99% (inactive).
As to `COc1c(-c2c3sc(=O)[nH]c3nc3c2c(=O)[nH]n3C(C)C)cc2c(c1OC)OCO2`, the growth was 99.4% (inactive).
The result for `Fc1cc(-c2ncc(-c3cc(F)c(F)c(F)c3)c(NC3CCCCCC3)n2)cc(F)c1F` reads 89.4% (inactive).
For the compound `COc1ccc(NC(=O)CCn2cnc3c(cc(-c4ccccc4)n3-c3ccccc3)c2=O)cc1`, the growth was 92.4% (inactive).
Regarding `N#CCC1CCCC1`, the growth is 99.4% (inactive).
Under `COc1ccc(-c2nnc(COc3ccc(NC(=O)Nc4cccc(C(F)(F)F)c4)cc3F)o2)cc1` stands 17.1% (inactive); under `COc1ccc(/C=C2\SC(=S)N(CCCN3CCOCC3)C2=O)c(OC)c1`, 90.8% (inactive); under `COc1cc2nc(Sc3sc(N)nc3C)n(-c3ccc(Oc4ccccc4)cc3)c(=O)c2cc1OC`, 81.4% (inactive).
Regarding `Cc1ccc2oc(=O)cc(/C(=C3/C=CC=N3)c3ccc[nH]3)c2c1`, the growth was 11.8% (inactive).
As to `Nc1ccccc1NC(=O)CCCCCCC(=O)Nc1ccc2c(c1)/C(=C/c1ccc[nH]1)C(=O)N2`, the growth was 25.8% (inactive).
The result for `COc1ccccc1Cn1cc2c(c1-c1ccccc1)CCc1cnoc1-2` reads 50.1% (inactive); that for `COc1cc(-c2nc3ccc(C)cc3[nH]2)ccc1OCc1nnc(-c2ccc(CC(C)C)cc2)o1`, 90.3% (inactive); that for `C[n+]1c(/C=C/c2c[nH]c3ccccc23)ccc2ccccc21`, 54.2% (inactive).
The result for `COc1cc(Cl)cc(-c2nn(-c3cccc(NC(=O)Nc4cccc(C(F)(F)F)c4)c3)cc2-c2ccncc2)c1` reads -11.5% (active); that for `COc1cc(/C=C/C(=O)c2cc(-c3ccc(F)cc3)ccc2O)cc(OC)c1OC`, 58.5% (inactive); that for `Cc1ccc2c(c1)-c1cc(C)nn1-c1ccc(C#N)cc1O2`, 52.4% (inactive).
The result for `C=CCNC(=S)NN` reads 99.6% (inactive); that for `N/C(=N\O)c1cn(C2OC(CO)C(O)C2O)c2ncnc(N)c12` (stereo not drawn), -68.2% (active).
Regarding `CC(=O)c1c(O)cc2c3c1OC(C)(C)C1CCC(C)(CC31)O2` (stereo not drawn), the growth was 88.5% (inactive).
For `CC(=O)Nc1ccc(Sc2ccc(NC(C)=O)cc2)cc1`, the growth was 96.5% (inactive).
As to `CC(=O)N(O)c1ccc(/C=C/c2ccccc2)cc1`, the growth was 32.2% (inactive).
Take `CCOc1nc(-c2ccccc2)cc2c(O)c(C(=O)N/N=C/c3ccc(OC)cc3)[nH]c(=O)c12`: the growth is 104% (inactive).
Consider `CNC(=S)Sc1ccc([N+](=O)[O-])cc1[N+](=O)[O-]`, for which the growth was 81.6% (inactive).
The result for `O=C(COc1ccc(Cl)cc1Cl)Oc1coc(CSc2nc3ccccc3s2)cc1=O` reads 70.5% (inactive); that for `COc1ccc(Cn2cc3c(c2-c2ccccc2)CC(C)(C)c2cnoc2-3)cc1`, 54.6% (inactive); that for `Cc1nnc2c3nnc(-c4ccc(Cl)cc4)n3c3ccccc3n12`, 97.7% (inactive).
Turning to `Nc1ccc(Sc2ccc3c4c2cccc4c(=O)n2c4ccccc4nc32)cc1`, the growth was 31.9% (inactive).
Under `COc1cccc(C(=O)NNc2nc(N3CCN(C4CCCCC4)CC3)nc(N3CCN(C(c4ccccc4)c4ccccc4)CC3)n2)c1` stands 39.6% (inactive).
With `Cc1ncc([N+](=O)[O-])n1CCOc1ccc(C(=O)/C=C/c2ccc(C(F)(F)F)cc2)cc1`, the growth is 67.5% (inactive).
The result for `O=C(CCc1ccccc1)N1CCN(C(=O)CCc2ccccc2)CC1` reads 95.4% (inactive).

The values are drawn from PubChem BioAssay (NCI).
